Reference: PubChem BioAssay (NCATS)
Records with an inconclusive call do not appear. Entries that show only a call come without a potency. Calls of active or inactive are those of the source. The call rests on the fitted dose curve; in most records, active means well fitted inhibition curve with a large enough effect; inconclusive means small, poorly fitted or top-dose-only effect; inactive means flat fitted curve, though single readings scatter.

Tested on: CRL-7250
Test: qHTS assay to identify novel small-molecules to repurpose for Merkel cell carcinoma treatment (AID 1296009); further: nearly all actives have a fitted effect of over 60% in size
Conditions: MCC and control cell lines, CellTiter-Glo viability, 72 h; series mostly up to 92 µM
Summary of the method: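 72 hr, 37 degree celsius; NPC 8-pt / MIPE 11-pt dose response; compound pinned in DMSO; CellTiter-Glo, 10 min RT, luminescence; normalized to no-cell and DMSO controls.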

Row | SMILES | Potency | outcome
1 | CC1CC(=O)C2=C(O1)OC1(C)CCC3C(C)(C)C4OC4C(=O)C3(C)C1C2 (stereo not drawn) | inactive | 
2 | CC1(C)C2CC=C(COC3OC(COC4OCC(O)(CO)C4O)C(O)C(O)C3O)C1C2 (stereo not drawn) | inactive | 
3 | O=C(/C=C/c1ccccc1)OC[C@H]1O[C@@H](OC(=O)c2cc(O)c(O)c(O)c2)[C@H](O)[C@@H](O)[C@@H]1O | inactive | 
4 | O=C(NC1CCN(CC(F)(F)F)CC1)c1ccc(-c2cccc(F)c2)nc1 | inactive | 
5 | C[C@@H]1CC[C@H]2C(C)(C)[C@H](O)[C@H](O)C[C@]2(C)[C@@]12Cc1c(O)cc3c(c1O2)CNC3=O | inactive | 
6 | CC1CC(=O)C2C(O)(C1)CC(O)C13OC1c1c(O)cccc1C(=O)C23O (stereo not drawn) | inactive | 
7 | CC(C)(O)c1ccc2c(c1)ncn2-c1cccc(-c2ccccc2C#N)c1 | inactive | 
8 | NC(=O)[C@H](O[C@@H]1O[C@H](CO)[C@@H](O)[C@H](O)[C@H]1O)c1ccccc1 | inactive | 
9 | COc1c2c(c(C)c3c1C(=O)OC3)O[C@@]1(C)C[C@@H](O)[C@]34O[C@](OC)(CC[C@]3(C)[C@H]1C2)OC4(C)C | inactive | 
10 | Cc1cc(O)cc(O[C@@H]2O[C@H](CO)[C@@H](O)[C@H](O)[C@H]2O)c1 | inactive | 
11 | CC1OC(OC2C(OC3C(O[C@H]4CC[C@@]5(C)C(CC[C@]6(C)C5CC=C5C7CC(C)(C)CC(O)[C@]7(C)CC[C@]56C)C4(C)C)OC(C(=O)O)C(O)C3O)OCC(O)C2O)C(O)C(O)C1O (stereo partly drawn) |  | inactive [at 9.27 µM]
12 | C/C=C1\[C@H](O[C@@H]2O[C@H](CO)[C@@H](O)[C@H](O)[C@H]2O)OC=C(C(=O)OC)[C@H]1CC(=O)OC | inactive | 
13 | CN1CCc2cc3c(cc2C(=O)Cc2cc4c(cc2C1)OCO4)OCO3 | inactive | 
14 | COc1cccc(OC)c1-c1nc(C(=O)N[C@@H](CC(C)C)C(=O)O)cn1-c1ccnc2cc(Cl)ccc12 | inactive | 
15 | CC1(C)CC[C@]2(C(=O)O[C@@H]3O[C@H](CO[C@@H]4O[C@H](CO)[C@@H](O)[C@H](O)[C@H]4O[C@@H]4O[C@H](CO)[C@@H](O)[C@H](O)[C@H]4O)[C@@H](O)[C@H](O[C@@H]4O[C@H](CO)[C@@H](O)[C@H](O)[C@H]4O)[C@H]3O)CC[C@]3(C)C(=CCC4[C@@]5(C)CC[C@@H](O)[C@@](C)(C(=O)O[C@@H]6O[C@H](CO)[C@@H](O)[C@H](O)[C@H]6O)C5CC[C@]43C)[C@@H]2C1 (stereo partly drawn) |  | inactive [at 9.27 µM]
16 | CC(CC12CCCN1C(=O)C1CCCN1C2=O)OC(N)=O (stereo not drawn) | inactive | 
17 | COC(=O)c1cc(CN2CCN(C(=N)N)CC2)cc(C(=O)N2CCN(C(=O)c3ccc(C(=N)N)cc3)CC2)c1 | inactive | 
18 | CCN[C@@H]1C[C@H](N)[C@@H](O[C@H]2OC(CN)=CC[C@H]2N)[C@H](O)[C@H]1O[C@H]1OC[C@](C)(O)[C@H](NC)[C@H]1O | inactive | 
19 | CC(C)=CCCC1(C)Oc2cc3c(c4c2C2C(O4)C(C)(O)CCC21)CN(C(CCC(=O)O)C(=O)O)C3=O (stereo not drawn) | inactive | 
20 | O=S(=O)(Nc1cc(Cl)c(Oc2cnc3ccccc3c2)c(Cl)c1)c1ccc(Cl)cc1Cl | inactive | 
21 | O=C(Cc1ccc(-c2ccccc2)cc1)NC1CCC1 | inactive | 
22 | CC1(C(=O)O)CCCC2(C)C3CCC4CC3(CCC12)CC4C(=O)O (stereo not drawn) | inactive | 
23 | COc1ccc(-c2ccc(-c3cn(C(=O)N4CCCCC4c4ccccc4)nn3)cc2)cc1 (stereo not drawn) | inactive | 
24 | CCCCNc1ccc(-c2ccc(CN3CCOCC3)cn2)c(NC2CCC(O)CC2)c1 (stereo not drawn) | inactive | 
25 | COCC1OC(OC(C)(C)C2CCC3(C)C=C(C4CCC5C4(C)CC(O)C4OC(C(C)(C)O)CCC45C)CCC3O2)C(NC(C)=O)C(O)C1O (stereo not drawn) | inactive | 
26 | CC(C)(C)NCC(O)COc1cccc2c1CCCC2=O (stereo not drawn) | inactive | 
27 | CC1(CO)CC(O)C2(C)CCC3(C)C(=CCC4C5(C=O)CCC(OC6OC(C(=O)O)C(O)C(O)C6OC6OC(C(=O)O)C(O)C(O)C6O)C(C)(C)C5CCC43C)C2C1 (stereo not drawn) |  | inactive [at 9.27 µM]
28 | CC1(C)CCC2(C(=O)OC3OC(COC4OC(CO)C(O)C(O)C4O)C(O)C(O)C3O)CCC3(C)C(=CCC4C5(C)CCC(O)C(C)(C(=O)O)C5CCC43C)C2C1O (stereo not drawn) |  | inactive [at 9.27 µM]
